According to PubChem BioAssay AID1159580 (chemical genetic matrix, 2015):
Among all 5,500 compounds or so, about 2,000 (36%) were called active. Inconclusive results (about 18%) are left out. Rule as the data show it: active = normalized growth mostly below about 0.91 (no sharp cut-off); inconclusive = no clear call, values can overlap the other calls; inactive = mostly above about 0.92. Some of the results follow.

Assay: chemical genetic growth profiling, strain panel (AID 1159580);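 also: tested at 20 µM; growth read once vehicle control cultures reached saturation at 30 °C; 1 = growth at the plate median or of vehicle wells; lower values mean less growth of the strain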
Conditions: S. cerevisiae deletion strains, growth OD

Measured: normalized growth

O=C1C=CC(=O)c2c(O)c(Cl)c(Cl)c(O)c21
active: locus YAL021C, strain ccr4, stronger effect = lower value 0.0743 | locus YAL026C, strain drs2, stronger effect = lower value 0.0712 | locus YAL030W, strain snc1, stronger effect = lower value 0.065 | locus YBL061C, strain skt5, stronger effect = lower value 0.0691 | locus YBR009C, strain hhf1, stronger effect = lower value 0.0757 | locus YBR023C, strain chs3, stronger effect = lower value 0.0713 | locus YBR171W, strain sec66, stronger effect = lower value 0.0854 | locus YBR231C, strain swc5, stronger effect = lower value 0.0695 | locus YBR279W, strain paf1, stronger effect = lower value 0.0653 | locus YCL011C, strain gbp2, stronger effect = lower value 0.0661 | locus YCL016C, strain dcc1, stronger effect = lower value 0.0723 | locus YCL061C, strain MRC1, stronger effect = lower value 0.0708 | locus YCL069W, strain vba3, stronger effect = lower value 0.0675 | locus YCR088W, strain abp1, stronger effect = lower value 0.0687 | locus YDL005C, strain med2, stronger effect = lower value 0.0837 | locus YDL040C, strain nat1, stronger effect = lower value 0.0677 | locus YDR001C, strain nth1, stronger effect = lower value 0.0651 | locus YDR069C, strain doa4, stronger effect = lower value 0.0731 | locus YDR137W, strain rgp1, stronger effect = lower value 0.816 | locus YDR159W, strain sac3, stronger effect = lower value 0.817 | locus YDR195W, strain ref2 0.72 | locus YDR297W, strain sur2, stronger effect = lower value 0.0653 | locus YDR334W, strain swr1, stronger effect = lower value 0.0709 | locus YDR335W, strain msn5, stronger effect = lower value 0.0705 | locus YDR392W, strain spt3, stronger effect = lower value 0.11 | locus YEL003W, strain gim4, stronger effect = lower value 0.0616 | locus YEL037C, strain rad23, stronger effect = lower value 0.0635 | locus YEL061C, strain CIN8 (second series), stronger effect = lower value 0.0685 | locus YER015W, strain faa2, stronger effect = lower value 0.0696 | locus YER016W, strain bim1, stronger effect = lower value 0.0673 | locus YER155C, strain BEM2 (second series), stronger effect = lower value 0.101 | locus YFR010W, strain ubp6, stronger effect = lower value 0.0771 | locus YGL167C, strain pmr1, stronger effect = lower value 0.0844 | locus YGL173C, strain kem1, stronger effect = lower value 0.0767 | locus YGL227W, strain vid30, stronger effect = lower value 0.0694 | locus YGL240W, strain doc1, stronger effect = lower value 0.087 | locus YGL253W, strain hxk2, stronger effect = lower value 0.0606 | locus YHR013C, strain ard1, stronger effect = lower value 0.118 | locus YHR027C, strain rpn1, stronger effect = lower value 0.0722 | locus YHR030C, strain SLT2, stronger effect = lower value 0.114 | locus YHR079C, strain IRE1, stronger effect = lower value 0.132 | locus YHR142W, strain chs7, stronger effect = lower value 0.0821 | locus YJL092W, strain hpr5, stronger effect = lower value 0.066 | locus YJL095W, strain BCK1 (second series), stronger effect = lower value 0.0647 | locus YJL095W, strain BCK1, stronger effect = lower value 0.118 | locus YJL115W, strain asf1, stronger effect = lower value 0.0821 | locus YJL154C, strain vps35, stronger effect = lower value 0.0659 | locus YJL164C, strain tpk1, stronger effect = lower value 0.076 | locus YJL166W, strain qcr8, stronger effect = lower value 0.0693 | locus YJL187C, strain SWE1, stronger effect = lower value 0.0656 | locus YJR066W, strain TOR1, stronger effect = lower value -0.00728 | locus YKL160W, strain elf1, stronger effect = lower value 0.0955 | locus YKR026C, strain gcn3, stronger effect = lower value 0.0721 | locus YKR091W, strain srl3, stronger effect = lower value 0.0686 | locus YLL001W, strain dnm1, stronger effect = lower value 0.0682 | locus YLL026W, stronger effect = lower value 0.065 | locus YLL041C, strain sdh2, stronger effect = lower value 0.0651 | locus YLR027C, strain aat2, stronger effect = lower value 0.0649 | locus YLR113W, strain HOG1, stronger effect = lower value 0.129 | locus YLR221C, strain rsa3, stronger effect = lower value 0.0719 | locus YLR258W, strain gsy2, stronger effect = lower value 0.0692 | locus YLR262C, strain YPT6 (second series), stronger effect = lower value 0.0889 | locus YLR320W, strain mms22, stronger effect = lower value 0.0961 | locus YLR342W, strain FKS1, stronger effect = lower value 0.0745 | locus YLR357W, strain rsc2, stronger effect = lower value 0.136 | locus YLR370C, strain arc18, stronger effect = lower value 0.0692 | locus YLR384C, strain iki3, stronger effect = lower value 0.0665 | locus YMR058W, strain fet3, stronger effect = lower value 0.0663 | locus YMR125W, strain sto1, stronger effect = lower value 0.0829 | locus YMR129W, stronger effect = lower value 0.0652 | locus YMR205C, strain PFK2, stronger effect = lower value 0.0948 | locus YMR231W, strain pep5, stronger effect = lower value 0.0753 | locus YNL071W, strain lat1, stronger effect = lower value 0.0684 | locus YNL183C, strain NPR1, stronger effect = lower value 0.021 | locus YNL209W, strain ssb2, stronger effect = lower value 0.0691 | locus YNL248C, strain rpa49, stronger effect = lower value 0.0871 | locus YNL322C, strain KRE1 (second series), stronger effect = lower value 0.0721 | locus YNR049C, strain mso1, stronger effect = lower value 0.0642 | locus YOR001W, strain rrp6, stronger effect = lower value 0.0755 | locus YOR070C, strain gyp1, stronger effect = lower value 0.0663 | locus YOR080W, strain dia2, stronger effect = lower value 0.104 | locus YOR083W, strain WHI5, stronger effect = lower value 0.0727 | locus YOR106W, strain vam3, stronger effect = lower value 0.0721 | locus YOR231W, strain MKK1, stronger effect = lower value 0.129 | locus YOR265W, strain rbl2, stronger effect = lower value 0.0661 | locus YOR270C, strain vph1, stronger effect = lower value 0.108 | locus YPL051W, strain arl3, stronger effect = lower value 0.0733 | locus YPL078C, strain atp4, stronger effect = lower value 0.852 | locus YPL106C, strain sse1, stronger effect = lower value 0.116 | locus YPL240C, strain hsp82, stronger effect = lower value 0.0634 | locus YPL256C, strain CLN2, stronger effect = lower value 0.147
inactive: locus YER111C, strain swi4, stronger effect = lower value 0.984 | locus YJL129C, strain trk1, stronger effect = lower value 0.965 | locus YML120C, strain ndi1, stronger effect = lower value 0.928 | locus YOR290C, strain snf2, stronger effect = lower value 0.963
